# Results: PubChem BioAssay (NCI)
# This is part of a sample that, as a whole, favours compounds with a hit. Of some 83,000 tested, about 20% had one in any assay.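 A percent growth of 40 corresponds to 60% growth inhibition; 0 means no net growth; -100 means all cells died. Active threshold: below 10.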 Values without a mark were called inactive. The source made the active and inactive calls.
# How the values were obtained:
# Assay in all cases: NCI-60 one-dose screen, 48 h (100 = growth as untreated, 0 = no growth, -100 = all killed)
# Conditions in all cases: 10 µM unless noted
# NCI-H23 lung = system: NCI-H23 lung
# NCI-H226 lung = system: NCI-H226 lung
# NCI-H322M lung = system: NCI-H322M lung
# HOP-62 NSCLC = system: HOP-62 NSCLC
# NCI-H460 lung = system: NCI-H460 lung
# HOP-92 NSCLC = system: HOP-92 NSCLC
# NCI-H522 lung = system: NCI-H522 lung
# A549/ATCC NSCLC = system: A549/ATCC NSCLC
# 786-0 renal = system: 786-0 renal
# COLO 205 colon = system: COLO 205 colon
# DU-145 prostate = system: DU-145 prostate
# K-562 leukemia = system: K-562 leukemia
# MALME-3M melanoma = system: MALME-3M melanoma
# MDA-MB-231 breast = system: MDA-MB-231 breast
# RXF 393 renal = system: RXF 393 renal
# SF-268 CNS = system: SF-268 CNS
# SF-295 CNS = system: SF-295 CNS
# SF-539 CNS = system: SF-539 CNS
# UACC-257 melanoma = system: UACC-257 melanoma
# M14 melanoma = system: M14 melanoma
Structure (SMILES),growth (NCI-H23 lung),growth (NCI-H226 lung),growth (NCI-H322M lung),growth (HOP-62 NSCLC),growth (NCI-H460 lung),growth (HOP-92 NSCLC),growth (NCI-H522 lung),growth (A549/ATCC NSCLC),growth (786-0 renal),growth (COLO 205 colon),growth (DU-145 prostate),growth (K-562 leukemia),growth (MALME-3M melanoma),growth (MDA-MB-231 breast),growth (RXF 393 renal),growth (SF-268 CNS),growth (SF-295 CNS),growth (SF-539 CNS),growth (UACC-257 melanoma),growth (M14 melanoma)
O=C(/C=C/C12c3ccccc3C(c3ccccc31)C1C(=O)NC(=O)C12)c1ccc(Br)cc1 (stereo not given),50%,94.4%,55.8%,56.3%,34.6%,74.5%,47.1%,50.2%,69.2%,58.8%,46.6%,21.6%,80.5%,52.6%,25.4%,60.6%,71%,77.9%,61.7%,62.6%
COc1ccc(/C(C)=C(/c2ccc(OCCCN(C)C)cc2)c2ccc(OC(=O)c3ccccc3)cc2)cc1,82.2%,102%,87%,92.3%,67.1%,52.5%,75.1%,69.4%,73%,94.4%,102%,38.9%,83.6%,71.1%,66.7%,77.8%,89.8%,89.1%,89.7%,66.4%
O=C(CCCCCCN1CC(=O)N2[C@H](c3ccc(Br)cc3)c3[nH]c4ccccc4c3C[C@@H]2C1=O)NO,53%,80.2%,50.3%,52.2%,44.7%,31.3%,26.9%,80%,89.1%,38.7%,57.5%,14.7%,20.4%,43.7%,42.4%,71.4%,67.2%,43.7%,34.9%,46.6%
Cc1nc2c(c(=O)[nH]1)C(c1ccccc1)c1ccc3ccccc3c1O2 (stereo not given),50.4%,62.5%,59.1%,20.2%,20.5%,24.7%,-31.4% (active),40.2%,25%,72.9%,56.2%,11.9%,60.9%,46.6%,27.6%,38.2%,22.8%,14.5%,34.5%,22.2%
O=c1c2ccccc2c(=O)c2c1sc1c(=O)c3ccc(O)cc3c(=O)c12,-38.8% (active),-91.3% (active),-95.9% (active),-78.8% (active),-73.1% (active),-24.9% (active),-64.5% (active),-55.1% (active),-52.7% (active),-82.5% (active),-98.5% (active),-11.6% (active),-96.5% (active),-13.5% (active),-84% (active),-32.1% (active),-94.3% (active),-97.1% (active),-95.2% (active),-87.5% (active)
CC1(C)[C@@H](O[C@@H]2OC[C@@H](O[C@@H]3O[C@H](CO)[C@@H](O)[C@H](O)[C@H]3O[C@@H]3OC[C@@H](O)[C@H](O)[C@H]3O)[C@H](O)[C@H]2O[C@@H]2O[C@H](CO)[C@@H](O)[C@H](O)[C@H]2O)CC[C@]2(C)[C@H]3CC[C@]45OC[C@@]6(CC[C@](C)(C=O)C[C@H]64)[C@H](O)C[C@@]5(C)[C@]3(C)CC[C@@H]12,-55.1% (active),-65.2% (active),-86.9% (active),-82.9% (active),-63% (active),-63.7% (active),-89.7% (active),-73.6% (active),-75% (active),-93.9% (active),-82.1% (active),-18% (active),-79.8% (active),-59.5% (active),-77.2% (active),-55.1% (active),-89% (active),-22.6% (active),-87.1% (active),-85% (active)
CCCn1nc(C(=O)N(C)Cc2ccccc2)c2c1CCC(N1CCc3ccccc31)C2 (stereo not given),97.9%,97.9%,101%,103%,112%,90.7%,86.5%,93%,95.2%,117%,109%,86.7%,112%,108%,90.3%,96.4%,92.1%,104%,109%,99%
Oc1c(CN2CCC(N3CCCCC3)CC2)cc(Cc2cc(CN3CCC(N4CCCCC4)CC3)c(O)c3ncccc23)c2cccnc12,39.3%,5.18% (active),19.7%,18.6%,5.8% (active),30.5%,-34.7% (active),22.9%,24.4%,-3.12% (active),37.1%,5.46% (active),15.4%,18.3%,57.5%,27.9%,31.1%,-55.4% (active),57.2%,-26% (active)
CC(C)(C)c1cc(Cl)c(O)c(CNCCO)c1,112%,98.5%,118%,101%,101%,90.8%,106%,109%,102%,112%,113%,102%,112%,115%,98.1%,106%,97%,107%,110%,104%
CCOC(=O)c1c(C)nc2ccccc2c1/C=C/c1ccccc1,51%,74.3%,95.5%,93.8%,86.9%,79.7%,54.7%,57.1%,88.6%,84.1%,91.9%,44.4%,111%,81.9%,113%,85.4%,66.4%,89%,76.6%,82.8%
CC(=O)O[C@H]1C[C@@H]2C(C)(C)C(=O)CC[C@@]2(C)c2ccc(C(C)C)cc21,102%,101%,109%,109%,107%,96.5%,98.3%,107%,93.9%,115%,102%,104%,109%,104%,121%,95.8%,100%,110%,107%,104%
CCCCCCCCCCCCCCCCCC1=NC(C)(C)CN1CC(C)O (stereo not given),84.8%,102%,71.4%,85.2%,4.24% (active),43.6%,25.8%,19.1%,83.9%,34%,34.5%,-25.7% (active),97.4%,-9.03% (active),66.4%,14.6%,95.9%,19.9%,103%,36.6%
COc1ccc(/C=C2\CN(C(=O)C(Cl)Cl)C/C(=C\c3ccc(OC)cc3)C2=O)cc1,-36.9% (active),61.3%,4.8% (active),40.5%,-34.5% (active),-3.88% (active),14.9%,4.79% (active),-48.4% (active),-34.2% (active),-11.2% (active),2.32% (active),-33.9% (active),3.8% (active),-68.2% (active),23.6%,-25.1% (active),-40% (active),22.8%,-39% (active)
CCNC(=O)Oc1ccc(/C(=C(/CC)Cc2ccccc2)c2ccc(OCCN3CCCC3)cc2)cc1,101%,99.4%,91%,83.2%,94.1%,62.1%,100%,98.4%,91.2%,102%,104%,64.7%,107%,80.1%,94.6%,92.9%,102%,97.2%,90.1%,93.1%
